Rows were chosen to be rich in hits. Some 4.2% of all compounds tested hit in one or more screens of this group.
SMARCA2 act – increases SMARCA2 function in MMTV reporter cells; activation, % at 9.1 µM; hit rate 1% among 370,000; MG213 cells, MMTV-luciferase reporter, dexamethasone, overnight; in the data active means activation above about 7.8%;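 further: 0% = vehicle wells and 100% = reference activator wells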
ssDAF-12 act – activates DAF-12 receptor from parasite S. stercoralis | hit rate 1% among 370,000 | HEK293 ssDAF-12/GRIP1 lit1-tk-luc reporter, luminescence; % of 3 µM dafachronic acid response | AID 652126 | activation, % at 6.8 µM;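 active means activation above the mean over all tested compounds plus 3 SD, cut at about 0.9% in these data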;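 further: 0% = DMSO-only wells and 100% = 3 µM delta7-dafachronic acid wells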
DAX1 inh – inhibitors of DAX1 repression of SF-1 activated StAR promoter; AID 652010; HEK293T StAR-luciferase reporter, SF-1/DAX-1 repression relief; hit rate 1.1% among 370,000; inhibition, % at 6.8 µM;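 active means inhibition above the mean over all tested compounds plus 3 SD, cut at about 3.6% in these data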;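 further: 0% = DAX-1 cells with DMSO and 100% = cells lacking DAX-1 with DMSO; higher inhibition means more luminescence from relief of DAX-1 repression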
hcDAF12 agonist – H. contortus DAF-12 activation, primary screen | HEK293 hcDAF-12 lit1-tk-luc reporter, luminescence; 0% DMSO, 100% Δ7-dafachronic acid | activation, % at 6.8 µM | hit rate 1.4% among 370,000;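 active means activation above the mean of all tested compounds plus 3 SD, cut at about 5.5% in these data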;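 further: 100% = response to 3 µM Δ7-dafachronic acid high control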
hgDAF-12 ag – agonists of H. glycines DAF-12 nuclear receptor; activation, % at 6.8 µM; AID 687014; HEK293 GAL4-hgDAF12 UAS-luciferase reporter, agonist luminescence; normalized to butyrate control; hit rate 1.8% among 370,000;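 active means activation above a cutoff set at the mean of all screened compounds plus 3 SD, cut at about 10% in these data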;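 further: 0% = DMSO wells and 100% = sodium butyrate wells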
hgDAF12 ag – confirmation of H. glycines DAF-12 agonists. hit rate 80% among 3,300. AID 743050. shares compounds with hgDAF-12 ag. activation, % at 6.8 µM. HEK293 GAL4-hgDAF12 luciferase reporter, agonist mode; percent of butyrate response;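 active means mean activation over triplicate wells above the hit cutoff derived from the earlier primary screen, cut at about 11% in these data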;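 further: 0% = DMSO low control and 100% = 2 mM sodium butyrate high control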
LXRb DAF12 ctr – LXR-beta agonism as DAF-12 counter-screen; shares compounds with hgDAF-12 ag; HEK293 Gal4-LXR luciferase reporter, 24 h; activation, % at 6.8 µM; 3,300 tested, under 10 active; AID 743051;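 active means mean activation of the triplicate above a set limit carried over from the primary screen, none filed active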
Target sequence (P55055 whole entry, looked up, the tested form may be a part): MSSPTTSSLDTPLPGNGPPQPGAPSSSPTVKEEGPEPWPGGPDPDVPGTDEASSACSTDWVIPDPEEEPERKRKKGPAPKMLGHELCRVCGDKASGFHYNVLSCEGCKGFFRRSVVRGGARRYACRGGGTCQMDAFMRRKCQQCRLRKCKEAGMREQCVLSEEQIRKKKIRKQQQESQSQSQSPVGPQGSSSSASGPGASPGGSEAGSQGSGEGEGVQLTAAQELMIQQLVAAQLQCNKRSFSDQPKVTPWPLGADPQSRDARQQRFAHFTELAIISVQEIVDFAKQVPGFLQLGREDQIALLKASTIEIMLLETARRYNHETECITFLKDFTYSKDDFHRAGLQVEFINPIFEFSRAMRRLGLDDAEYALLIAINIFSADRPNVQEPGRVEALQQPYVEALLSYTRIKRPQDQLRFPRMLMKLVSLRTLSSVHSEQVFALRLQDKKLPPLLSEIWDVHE
Numbers without * were called inactive; x = not tested or not shown.

SMILES | SMARCA2 act | ssDAF-12 act | DAX1 inh | hcDAF12 agonist | hgDAF-12 ag | hgDAF12 ag | LXRb DAF12 ctr
Cc1ccc(-c2cn3cccnc3n2)cc1 | 4 | -1 | 2 | 2 | 15* | 11* | 0
CCCN1CCN(CCCNC(=S)Nc2ccc3nc(N4CCN(CC)CC4)cc(C)c3c2)CC1 | 6 | -1 | 0 | -1 | 1 | x | x
C/C(CC(=O)NCc1ccc(Cl)cc1)=N\NC(=O)c1ccccc1F | 5 | 1.5* | 2 | 1 | 14* | 0 | 0
Cc1cccc(CNC(=S)OCCN2CCCC23CCC(c2ccccc2)CC3)c1 (stereo unspecified) | x | -2 | x | 2 | 2 | x | x
COc1ccc(C(=O)CC(=O)c2ccc(F)cc2)cc1 | 1 | -1 | 1 | 0 | 4 | x | x
Brc1c(CSc2nc3ccccc3s2)nc2ncccn12 | 3 | 0 | 3 | 1 | 16* | 12* | 1
O=C(O)c1cccc(-c2nnn(Cc3ccccc3)n2)c1 | 1 | 1 | 2 | 5.7* | 15* | 11* | 1
CC(C)(C)c1ccc(C(=O)Nc2ccc(C=C(C#N)C#N)cc2)cc1 | 0 | -1 | 1 | 4 | 4 | x | x
CCN(CC)c1ccc(NC(=S)NC(=O)c2ccco2)cc1 | 1 | -2 | 3 | 0 | 16* | 6 | 0
O=C(NCCCc1ccccc1)c1cccs1 | 2 | -1 | 1 | 2 | 5 | x | x
COc1ccc(NC(=O)Nc2ccc3[nH]ccc3c2)cc1 | 2 | 0 | 3 | 3 | 8 | x | x
COCC(C)Nc1ncnc2c1cnn2-c1ccc(Cl)cc1 (stereo unspecified) | 4 | 1 | 4.0* | 5.8* | 18* | 11* | 1
O=C1C(=O)N(Cc2ccc(-c3ccc(Cl)nc3)cc2)c2ccc(OC(F)(F)F)cc21 | x | -1 | x | -2 | -6 | x | x
Cc1ccc(CNC(=O)CCn2c(=O)oc3ccccc32)cc1 | -1 | 0 | -1 | 0 | 13* | 1 | 0
COC(=O)Cc1c([C@H](C)[C@@H](OC)c2ccccc2Br)nnn1Cc1ccccc1 | -2 | -1 | 0 | 1 | 1 | x | x
CCOC(=O)Nc1ccc2nc(-c3cscn3)[nH]c2c1 | 2 | 0 | -1 | 3 | 16* | 14* | 0
Cc1ccccc1OCc1csc(N)n1 | -6 | -1 | 1 | 3 | 2 | x | x
O=C(O)c1cc(-c2cccs2)[nH]n1 | -1 | 0 | 0 | 0 | 15* | 1 | 0
O=C1c2ccccc2C(c2nnnn2-c2ccc3c(c2)OCCO3)N1CCc1c[nH]c2ccccc12 (stereo unspecified) | -2 | 0 | 0 | 2 | -2 | x | x
Cc1cccc(C)c1OCC(=O)N=Nc1c(O)[nH]c2ccc(Br)cc12 | 0 | -2 | 0 | 0 | -2 | x | x
Cc1ccc(-c2nc3ccccc3c(=O)o2)cc1 | 3 | 0 | 2 | 6 | 6 | x | x
CCCCNC(=O)c1cc(-c2ccc(OC)cc2)on1 | 0 | 0 | 2 | 1 | 17* | 16* | 1
COc1ccc2cc(C3=CC(=O)CCC3)ccc2c1 | 1 | 0 | 2 | 6.2* | 16* | 16* | 1
C[C@]12CS(=O)(=O)C[C@H]1SC(=S)N2c1ccccc1 | 0 | -1 | 0 | -2 | 0 | x | x
CC(=O)Nc1cccc(/C(C)=N/Nc2nc3ccccc3s2)c1 | 1 | 0 | 3 | 4 | 15* | 13* | 1
SMILES | SMARCA2 act | ssDAF-12 act | DAX1 inh | hcDAF12 agonist | hgDAF-12 ag | hgDAF12 ag | LXRb DAF12 ctr
CC(C)Cc1nnc(NC(=O)Nc2ccccc2)s1 | -1 | -2 | 2 | 2 | 21* | 14* | 0
Cc1ccc(-c2nc3ccc(Cl)cn3c2CC(C)(C)C)cc1 | -5 | -1 | 1 | 0 | 3 | x | x
CC[C@H](CCC(=O)N(c1ccccc1)c1ccccc1)c1ccc(C)cc1 | -5 | -1 | -1 | -1 | 1 | x | x
Nc1c(OS(=O)(=O)c2ccccc2)cccc1OS(=O)(=O)c1ccccc1 | 2 | 0 | 4 | 1 | 18* | 14* | 1
O=C(/C=C/c1ccccc1)Nc1cc(C(=O)O)cc(C(=O)O)c1 | -6 | -2 | 0 | 0 | -3 | x | x
Cc1c(/C=N\NC(=O)c2cccc(F)c2)cnn1C | 0 | -1 | 1 | 4 | 15* | 4 | 0
Cn1cccc1/C=C1\SC(=O)N(c2ccccc2)C1=O | 5 | 0 | 2 | 3 | 16* | 20* | 1
CCOC(=O)c1sc(NC(=O)Nc2ccccc2)cc1C | -3 | 0 | 3 | 6 | 17* | 23* | 1
COc1cc(OC)c(C2=NOC(C(=O)N3CCc4ccccc4C3)C2)cc1Cl (stereo unspecified) | 1 | -1 | 0 | -1 | 14* | -4 | 0
CCOC(=O)c1sc(NC(=O)Nc2ccc(F)cc2)nc1C | 2 | 0 | 3.7* | 4 | 17* | 23* | 1
CC(=O)Nc1cccc(NC(=O)CSc2ncc(C(=O)Nc3ccc(F)cc3)c(=O)n2C)c1 | -1 | -1 | -1 | 1 | -2 | x | x
C/C(=N\NC(=O)c1ccc(C)cc1C)c1ccc(-n2ccnc2)cc1 | 6 | -1 | 1 | 3 | 14* | 0 | 0
CC1CC1C(=O)OCc1cc(=O)n2cc(Br)ccc2n1 (stereo unspecified) | 3 | 0 | 2 | 0 | 9 | x | x
O=C(NCC1CCCO1)c1cc(-c2ccccc2F)no1 (stereo unspecified) | 2 | 0 | 1 | 5.6* | 20* | 33* | 0
Cc1cc(C(=O)N2CCc3c([nH]c4ccccc34)C2c2cccc(Cl)c2)nn1C (stereo unspecified) | -2 | -1 | 0 | 2 | 4 | x | x
Cc1cccc(C)c1NC(=O)C(c1ccc(C#N)cc1)n1c(=O)c(-c2ccccc2)nc2ccccc21 (stereo unspecified) | -5 | -1 | -1 | -1 | 3 | x | x
Cc1ccccc1NC(=O)c1cc2ccccn2n1 | 4 | 1 | 3 | 6.0* | 19* | 13* | 1
Cc1cc(Cl)ccc1NC(=O)c1ccc2c(c1)OCO2 | 0 | -1 | 1 | 1 | 10 | x | x
CCn1c(SCc2ccccc2Cl)nnc1-c1ccccc1OC | -6 | -1 | -1 | -3 | -2 | x | x
Cc1nn2c(N)c(-c3ccccc3)cnc2c1-c1ccc(Cl)cc1 | 5 | 1 | 1 | 3 | 14* | 17* | 0

Compound activity: PubChem BioAssay, The Scripps Research Institute Molecular Screening Center
